Assay outcomes from PubChem BioAssay.
The list is not random: actives were taken first. Their share in the collection is about 1.4%.
EPAC2 ag = agonists of human EPAC2 (RAPGEF4) | 360,000 compounds, 0.079% hits | EPAC2 activation, biochemical qHTS; response scale: 100% = 6.5 mM cAMP response | AID 720711 | Potency, µM (highest dose often 154 µM), hits mostly activators; further: nearly all actives have a fitted effect of over 50% in size
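In this primary screen, activation is scored as increased exchange of BODIPY-GDP from Rap1B by 100 nM EPAC2, with 50 uM GDP as competitor. Signal is normalized to the 6.5 mM cAMP agonist control.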
BRCA1 expr act = activators of BRCA1 expression. MCF7-BRCA1-FFLuc reporter, luminescence, 48 h; response scale: scaled: vehicle 0%, 10 µM genistein 100%. Potency, µM (top dose mostly 46.1 µM), hits mostly activators. 380,000 compounds, 1.1% hits; further: nearly all actives have a fitted effect of over 80% in size
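48 h compound treatment of MCF7-BRCA1-FFLuc cells (phenol-red free MEM, 37 °C), then 15 min with luciferase substrate and luminescence imaging.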
USP1-UAF1 inh = blocks the human USP1/UAF1 deubiquitinase complex; recombinant USP1/UAF1, Ub-Rhodamine cleavage fluorescence; Potency, µM (top dose mostly 57.1 µM), most hits filed as inhibitors; 390,000 compounds, 0.23% hits; AID 743255; further: nearly all actives have a fitted effect of over 60% in size
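USP1/UAF1 complex (1 nM) preincubated 15 min at room temperature with compound, then Ub-Rho substrate (150 nM final) added. Kinetic fluorescence at 480/540 nm over 6 reads at 60 s intervals; 50 mM HEPES pH 7.8, 0.5 mM EDTA, 0.1 mg/ml BSA, 1 mM TCEP, 0.01% Tween-20.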
EPAC1 antagonist = EPAC1 (human) antagonism; O95398; EPAC1 GEF assay, Rap1b-BODIPY-GDP exchange fluorescence; Potency, µM (highest dose often 115 µM), most hits filed as inhibitors; 360,000 compounds, 0.14% hits; AID 720709; further: nearly all actives have a fitted effect of over 50% in size
EPAC1 agonist = EPAC1 (human) agonism; EPAC1 agonist qHTS, biochemical assay; response scale: 100% = response to 6.5 mM cAMP; O95398; Potency, µM (doses to about 154 µM), most hits filed as activators; 360,000 compounds, 0.073% hits; AID 720707; further: nearly all actives have a fitted effect of over 60% in size
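Nucleotide exchange by EPAC1 (100 nM) on Rap1B–BODIPY-GDP (250 nM) in the presence of 50 uM GDP is tracked fluorescently at 480/540 nm over 30 min. Signals are normalized to a 6.5 mM cAMP control.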
EPAC2 antag = blocks human EPAC2 exchange factor; Q8WZA2; EPAC2 GEF exchange of Rap1B-BODIPY-GDP, fluorescence; Potency, µM (titrated, usually from 114 µM), hits mostly inhibitors; 360,000 compounds, 0.18% hits; AID 720708; further: nearly all actives have a fitted effect of over 45% in size
Of the large screens only hits and unclear results are named; the others gave an inactive call; ! = not active in a repeat. The call rests on the fitted dose curve; in most records, active means well fitted curve in the direction sought with a large enough effect; inconclusive means small, poorly fitted or top-dose-only effect, or another doubt; inactive means no such curve, though single readings can be large; an effect the other way counts as inactive or inconclusive.

Cn1cc(/C=C2\C(=O)NC(=O)N(c3ccccc3)C2=O)c2ccccc21	EPAC2 ag 100µM, USP1-UAF1 inh inconclusive
Oc1c(Cl)cccc1Cc1cc(Cl)cc(Cl)c1O	EPAC1 antagonist 79.4µM, EPAC2 antag 22.4µM
CCN(CC)c1ccc(N=Cc2c(O)n(-c3cc(OC)ccc3OC)c(=O)[nH]c2=O)cc1	EPAC2 ag 79.4µM, USP1-UAF1 inh inconclusive, EPAC1 agonist inconclusive
O=C(c1cc(-c2cccc(Cl)c2)on1)N1CCOCC1	BRCA1 expr act 10µM, USP1-UAF1 inh inconclusive
CCOC(=O)c1ccccc1OC(=O)NNc1ccccc1	USP1-UAF1 inh inconclusive
Nc1ccc2c(c1)oc1ccccc12	BRCA1 expr act 7.08µM
C[C@H]1COC2=C1C(=O)C(=O)c1c2ccc2c1CCCC2(C)C	USP1-UAF1 inh 32µM, EPAC1 antagonist 45µM
COc1ccc(S(=O)(=O)Nc2cc([N+](=O)[O-])ccc2OC)cc1	EPAC1 antagonist inconclusive
CC(=O)OC1CC(OC2C(O)CC(OC3C(O)CC(OC4CCC5(C)C(CCC6C5CC(O)C5(C)C(C7=CC(=O)OC7)CCC65O)C4)OC3C)OC2C)OC(C)C1OC1OC(CO)C(O)C(O)C1O (configuration not stated)	EPAC2 ag 112µM, EPAC2 antag 89.1µM
CC(Cc1ccccc1)/[N+]([O-])=C\c1ccc(C(F)(F)F)cc1 (configuration not stated)	BRCA1 expr act 10µM
COC(=O)c1cn(Cc2ccc(F)cc2)c2ccccc12	EPAC2 antag inconclusive
Cc1ccc([C@@H]2CC(=O)[C@@H]3CN(S(=O)(=O)c4ccccc4C)[C@H](c4ccc(Cl)cc4)C[C@@H]3N2S(=O)(=O)c2ccc(C)cc2)cc1	none
CCCCn1c(O)c(C(C)=NCCc2c[nH]c3ccccc23)c(=O)[nH]c1=O	none
Cc1ccc(-n2c(=S)[nH]c3ccccc3c2=O)cc1F	BRCA1 expr act inconclusive
Cc1cccc(C)c1NC(=O)CN1CCCC1	USP1-UAF1 inh inconclusive
O=C(c1cc([N+](=O)[O-])ccc1N1CCNCC1)N1CCOCC1	none
CC(C)CCOP(=O)(c1ccc(N(C)C)cc1)C(O)c1ccc(C(C)C)cc1 (configuration not stated)	EPAC2 antag inconclusive
CCOP(=O)(OCC)C(Cc1ccc(OC)c(OC)c1)N=C(c1ccccc1)c1ccccc1 (configuration not stated)	EPAC2 antag inconclusive (no result: USP1-UAF1 inh)
O=C(O)CC1OCC=C2CN3CCC45c6ccccc6NC4C1C2CC35 (configuration not stated)	none
Cc1cc(C(=O)OCC(=O)NC(=O)c2cccn2C)c2ccccc2n1	EPAC2 antag inconclusive
C[n+]1c2cc(N)ccc2cc2ccc(N)cc21	EPAC2 ag 100µM, USP1-UAF1 inh 3.98µM!, EPAC1 agonist 50.1µM
N#CC(C#N)=NNc1ccc(S(N)(=O)=O)cc1	EPAC1 antagonist 56.2µM
CNc1cccc(-c2ccc(N3CCN(C)CC3)nc2)n1	BRCA1 expr act inconclusive (no result: USP1-UAF1 inh)
O=c1c2ccccc2[nH]c(=S)n1-c1ccc2c(c1)OCCO2	BRCA1 expr act 10µM
C[C@@H]1O[C@@H](O[C@@H]2C=C3CC[C@@H]4[C@@H](CC[C@]5(C)[C@H](c6ccc(=O)oc6)CC[C@@]45O)[C@@]3(C)CC2)[C@H](O)[C@H](O)[C@H]1O	none (no result: EPAC2 ag, USP1-UAF1 inh, EPAC1 antagonist, EPAC1 agonist, EPAC2 antag)
O=P(Nc1cccnc1)(Oc1ccccc1Cl)Oc1ccccc1Cl	EPAC2 antag 56.2µM
CC(OC(=O)COc1ccc(Nc2ccccc2)cc1)C(=O)N(C)c1ccccc1 (configuration not stated)	EPAC2 antag inconclusive
O=C(O)CC1OCC=C2CN3CCC45C6=CC(=O)C(=O)C([N+](=O)[O-])=C6NC4C1C2CC35 (configuration not stated)	EPAC2 ag inconclusive, USP1-UAF1 inh 5.01µM, EPAC1 antagonist inconclusive, EPAC2 antag inconclusive
COc1ccc(OC)c(N2C(=O)/C(=C/c3ccco3)C(=O)NC2=S)c1	USP1-UAF1 inh 15.8µM, EPAC1 antagonist 8.91µM, EPAC2 antag inconclusive
COc1cc(C(C)=O)ccc1OCc1cc(C(=O)N(C)CCC2CCCCO2)no1 (configuration not stated)	BRCA1 expr act 3.5µM
CC1OC(O[C@H]2C[C@@H](O)[C@]3(CO)[C@H]4[C@H](O)C[C@]5(C)[C@@H](C6=CC(=O)OC6)CC[C@]5(O)[C@@H]4CC[C@]3(O)C2)C(O)C(O)C1O (some centres not stated)	none (no result: EPAC2 ag, USP1-UAF1 inh, EPAC1 antagonist, EPAC1 agonist, EPAC2 antag)
O=[N+]([O-])c1cc(C(F)(F)F)c(Cl)c([N+](=O)[O-])c1Nc1ncc(C(F)(F)F)cc1Cl	none (no result: EPAC2 ag, USP1-UAF1 inh, EPAC1 antagonist, EPAC1 agonist, EPAC2 antag)
CCOP(=O)(C1=C(O)C(=O)C(C(C)(C)C)=CC1=O)c1ccccc1 (configuration not stated)	USP1-UAF1 inh inconclusive, EPAC1 antagonist inconclusive, EPAC2 antag inconclusive
Oc1c(Br)cc(Br)cc1Br	none
O=C(/C=C/c1c[nH]c2ccccc12)c1c(O)n(CCc2ccccc2)c(=O)[nH]c1=O	USP1-UAF1 inh 25µM
CC[C@H](C)/C=C(C)/C=C/C1=CC2=C(Cl)C(=O)[C@@](C)(OC(C)=O)C(=O)C2=CO1	USP1-UAF1 inh 32µM, EPAC1 antagonist 35µM, EPAC2 antag 3.5µM
CN1CC[C@@]2(C)c3cc(O)ccc3N(C)[C@@H]12	USP1-UAF1 inh 28µM, EPAC1 antagonist inconclusive
CCCCCn1c(NC(=O)c2ccco2)c(C(=O)OCC)c2nc3ccccc3nc21	USP1-UAF1 inh 7.08µM, EPAC1 antagonist 50.1µM, EPAC2 antag 39.8µM
CC[C@@]1(C(=O)OC)N[C@H](CN(C)C(=O)Nc2ccc(OC)cc2)[C@@H]2C(=O)N(Cc3ccccc3)C(=O)[C@@H]21	EPAC2 ag inconclusive, BRCA1 expr act 10µM
CCOC(=O)c1c(NS(=O)(=O)c2ccccc2)n(CCCOC)c2nc3ccccc3nc12	USP1-UAF1 inh 1.78µM, EPAC1 antagonist 7.94µM, EPAC2 antag inconclusive
Cc1nc2c(=O)n(C)c(=O)nc-2n(C)n1	EPAC2 ag inconclusive, USP1-UAF1 inh 0.032µM, EPAC1 antagonist 100µM, EPAC2 antag inconclusive
Cc1ccc(NS(=O)(=O)c2c(F)cc(F)c(Cl)c2F)cc1S(=O)(=O)N1CCOCC1	USP1-UAF1 inh inconclusive
CC(Nc1cc(C)cc(C)c1)=[N+](C)CCNS(=O)(=O)c1ccc(Cl)cc1	EPAC1 antagonist inconclusive
COc1ccc2nc(NC3=NCCN3)sc2c1	BRCA1 expr act 1.3µM
CN1CCN(c2ccc(/C=C3\C(=O)NC(=S)N(c4cccc(Br)c4)C3=O)o2)CC1	USP1-UAF1 inh 32µM
COc1ccc(NC(=O)CCCn2c(=O)oc3ccccc32)cc1Cl	BRCA1 expr act 7.1µM
CC(C)c1ccc(C(c2c(O)c3ccccc3oc2=O)c2c(O)c3ccccc3oc2=O)cc1	USP1-UAF1 inh 28.2µM, EPAC1 antagonist inconclusive, EPAC2 antag 44.7µM
